Results on 38 compounds are retold here after PubChem BioAssay (NCI).

This is part of a sample that, as a whole, favours compounds with a hit. Of some 83,000 tested, about 20% had one in any assay.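 The test compound was applied at a single concentration to cells in 96-well plates for 48 hours, and percent growth was recorded.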 Calls of active or inactive are those of the source. The calls were made as follows: active = growth percent below 10; inactive = the rest.

In this experiment the test system is M14 melanoma. Description: NCI-60 one-dose screen, 48 h (100 = growth as untreated, 0 = no growth, -100 = all killed). The note with it: 10 µM unless noted.
Consider `Cc1ccc(Cl)cc1NC(=O)c1cc2ccccc2cc1O`, for which the growth was 2.88% (active). Take `COc1ccc(NC(=O)CSc2nc(C)c(C(C)=O)n2-c2ccc([N+](=O)[O-])cc2)cc1`: the growth is 94.9% (inactive). Under `O=C(NC(Cc1nnc2n(Cc3ccccc3)c(=O)c3c4c(sc3n12)CCCC4)c1ccc(Cl)cc1)c1ccccc1` (stereo not drawn) stands 68% (inactive); under `COc1cc(C2CC(=O)Nc3c2c(C)nn3-c2nc3ccccc3[nH]2)c(OC)c(OC)c1OC` (stereo not drawn), 17% (inactive); under `Cn1c(-c2c(N)n(Cc3ccc(C(F)(F)F)cc3)c3nc(C#N)c(C#N)nc23)nc2ccccc21`, 16.2% (inactive). Under `N#Cc1c(-c2ccccc2)cc(-c2ccc(Nc3nc(Nc4ccc(F)cc4)nc(Nc4ccc(F)cc4)n3)cc2)nc1N` stands 108% (inactive).

Regarding `Cc1c(O)cc(-c2cnc(N/N=C\c3ccc(Cl)cc3)s2)c(O)c1C`, the growth was 96.2% (inactive). As for `COc1ccc2c(c1)O/C(=C\c1cccc(OCC(=O)Nc3nc4ccccc4s3)c1)C2=O`, the figure is 42.9% (inactive). Consider `Cn1c2c(c3ccc(Cl)c(Cl)c31)C(C#N)C1(CCNCC1)NC2=O` (stereo not drawn), for which the growth is 16.1% (inactive). As for `COc1ccc(C2=NN(C(=O)c3cc(OC)c(OC)c(OC)c3)C(c3ccc(Cl)cc3)C2)cc1OC` (stereo not drawn), the figure is 6.09% (active); as for `CCN(CC)CCN1CC(O)=C(c2nc(-c3ccc(Cl)cc3)cs2)C1=N`, -57.1% (active). As for `C=C(C)[C@@H]1CC=C2c3sc(-c4ccc(C)cc4)nc3C[C@@H](C)[C@]2(C)C1`, the figure is 100% (inactive); as for `COC(=O)c1c2c(c[n+]([O-])c1C)C(=O)C=CC2=O`, -64.5% (active); as for `COc1ccc(NC(=O)CSc2nnc(-c3cc(-c4ccccc4)nc4ccccc34)n2-c2ccccc2)cc1`, 98.1% (inactive). As for `COc1cc(C2CC(=O)Nc3c2c(C)nn3-c2nc3ccccc3[nH]2)cc2c1OCC(=O)N2` (stereo not drawn), the figure is 34.8% (inactive). Regarding `Cc1cc(Cl)nc(NCc2cc(Nc3ccnc4cc(Cl)ccc34)ccc2F)n1`, the growth was 60.9% (inactive).

For the compound `COc1ccc2c(c1)[nH]c(=O)c1c3cccnc3cn21`, the growth was 16.2% (inactive). In the case of `Cc1ccc(Cc2cnc(NC(=O)c3ccc4noc(-c5ccccc5)c4c3)s2)cc1`, the growth was 93.4% (inactive). Take `CC1=CN2C(=O)C3C4=C(CCCC4)SC3N=C2CN1c1c(C)cccc1C` (stereo not drawn): the growth is 96.6% (inactive). As for `Cc1ccc2[nH]c(=O)c3c(c2c1)OC(N)=C(C#N)C31c2cc(Br)ccc2-c2ccc(Br)cc21`, the figure is 55.1% (inactive). As for `CS(=O)(=O)c1ccc(Nc2nc(N[C@H]3CCCC[C@H]3N)nc3cc[nH]c(=O)c23)cc1`, the figure is 43.5% (inactive); as for `O=C(NCCCNc1cc(-c2cn(-c3ccccc3)nc2-c2cccc(O)c2)ccn1)c1cccc(O)c1`, 52.8% (inactive); as for `COc1ccc(C(=O)COc2ccc(/C=C3\Oc4ccccc4C3=O)cc2)cc1`, 84.7% (inactive). In the case of `Cc1ccc(C2SCC(=O)N2Cc2ccccc2)cc1` (stereo not drawn), the growth was 104% (inactive).

As for `Cc1cccc(Cc2cnc(NC(=O)/C=C/c3ccco3)s2)c1`, the growth was 10.3% (inactive).

Consider `CN(C)CCNc1nc2ccccc2c2c1c1c(n2Cc2ccccc2)-c2ccccc2C1=O`, for which the growth is -81.8% (active).

Turning to `Cc1occc1-c1n[nH]c(=S)n1N1C(=O)CSC1=S`, the growth is 102% (inactive). As for `Cc1cccc(NC(=O)CSc2nc3ccccc3[nH]2)c1`, the figure is 107% (inactive); as for `Cc1ccccc1NC(=O)N/C(N)=N/c1nc(C)c(C)s1`, 24% (inactive). As for `NNC(=O)c1nc(N)n(-c2ccc(S(N)(=O)=O)cc2)n1`, the figure is 94.4% (inactive); as for `COc1cc(CCC[P+](c2ccccc2)(c2ccccc2)c2ccccc2)cc2c1OCO2`, 30.8% (inactive).

For the compound `O=C1/C(=C2/C=Nc3ccccc32)N(O)c2ccccc21`, the growth was 87.4% (inactive). Under `COc1ccccc1N1C(=O)/C(=C/C2=Cc3ccccc3OC2)SC1=S` stands 98.2% (inactive); under `C=CCn1c(C)nc2cc(Nc3nc(Cl)nc4ccccc34)ccc21`, 110% (inactive). As for `COc1cc(/C=C/C(=O)c2c(C)nc3ccccc3c2C)ccc1OCCCN1CCN(C(=O)c2ccco2)CC1`, the figure is 94.4% (inactive). As for `Cn1cc(-c2csc(-c3ccccc3)n2)c2cccnc21`, the figure is -76.6% [100 µM] (active); as for `N=C(N)c1ccc(-c2ccc(-c3cncc4ccccc34)s2)s1`, -76.8% (active); as for `CC(C)CC(NC(=O)CN(Cc1ccccc1)S(C)(=O)=O)C(=O)O` (stereo not drawn), 97% (inactive).
